Source: the supplement of paper PMC6555819

Each sequence was assayed on LXRb:RXRa (NR concentration 270 nM, RXRa partner concentration 90 nM) (assay: PBM binding z-score (relative to random genomic background probes); higher = stronger binding; sequences stand for … in GC…GCGATTGACAGCGTAGAATGAAGG).
How it was run: (§1)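 Ligand-free nuclear receptor dimers were bound for 1 h to custom Agilent 4×180K protein-binding microarrays. Detection used antibodies against each partner (one per run). Binding z-scores rest on regression-normalized fluorescence, with random background probes as the reference.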

Row | Sequence | PBM binding z-score
1 | TCTTGTAGATCACGCAGGTTAAGAAAGCCTGAGT | 0.551
2 | TCTAGCAGGCCAGAAGGTCACTCAAGAGGTACGG | 1.8
3 | TTACCAAGGTGAAATGTCGTTGATGCACGCCTTG | 0.388
4 | CCTTACGGGTCACTTCAGGTTATAGCATCGGAGT | 5.47
5 | CCTATCAGGCCAGGGTCACTCAAGCATTTCGCTT | 2.23
6 | AGAATGAGGTTAAGATCAGGTAAACAGAATACAT | 2.24
7 | AGAATGACGTTACCAAAGATCAGGGAAACGCTTG | -0.336
8 | ATCGAAAGGTCGAAGATGAGTATACCCACCCGAA | 2.41
9 | TCGAGTAGGTTAGGGGCATTAAGAATGGCGTCGA | 0.739
10 | TAGCCTAGGTCATTCAGGGGCCAGTATCGAAAGC | 3.2
11 | CCAGACAGGTGAGAAGGTAACGCAGCCTCGATTA | 0.115
12 | CCTCGGAGGACAGAAGGTCAGAGCTGTCCGCTTT | 1.03
13 | CGAACTAGGTCATTGATAGGACAGTGAATAGTAA | 1.82
14 | GATACAGTGTCAGCTAGAGGCCAGAGTATGGAAA | -0.763
15 | GATACACGGTCAGCTAGAGGCCAGAGTATGGAAA | -0.57
16 | GCAGACAGGTGAAACGCGGGTAACTCAGGGTGGC | -0.193
17 | GCTTGTTGATCAAGGTTAAGAAAGACTAAGCTAA | 0.239
18 | ATATGTAGGTTATCGGGTCCTTCAGTTTGCGCAT | 0.856
19 | CCTACTGGGCCATCATGTCATTGATATCAACGTT | 0.0528
20 | ATCGGAAGGTCGTGAGGTGAGTATACAGAAAGGC | 1.69

Row | Sequence | PBM binding z-score
21 | TTACCAAGGTGAGCTAAGGTCGTTGATCCAACTC | 0.977
22 | CCTGCTAGGCCAATGGTCAGCTAAAGCAGCTCGC | -0.914
23 | CGTTCAAGGTCAATGCTAGGTCAGTGAAAGCATT | 4.36
24 | ATCGAAAGGTCGAAGGTGGGTATACCCACCCGAA | 2.34
25 | CGTCCAAGGTCAAGGTTAGTGAAAGAGACTCGAA | 3.88
26 | TCATATTGGTAAAAGGTGAAAGTCGGTGTGGTAA | 2.06
27 | GATACAGGGTTAGCTAGAGGCCAGAGTATGGAAA | 0.181
28 | CGAACTAGCTCATCCAGGACAGTGAATACATTGA | -0.293
29 | CGTCCAAGGTCAAGGTCAGCGAAAGAGACTCGAA | 4.65
30 | CCTACTGGGCCAGGGTCATTGATCAGTCAAAGCA | 2.58
31 | AGAATGAGGTAATTAAGATCAGGGAATTGCGGTC | -0.116
32 | CGTCAAAGTGCAACTAAGGTAACGTAAAGCACGC | 0.5
33 | TAGCCTAGGTCATTGGGCCGGTATAGTACGCATC | 2.23
34 | TCATATAGGTAAAGGTTAAAGTCGAACGATATGA | 2.89
35 | TCTTGTAGATCAACAGGAGGTTAAGGAAGATCGA | 0.484
36 | AATTACGGGTCAACGAGGTTATAGCACGCGTATA | 4.88
37 | CTCGAAAGGTCGTGCACAGGTGAGTATACCAAAC | 4.18
38 | TCTCGGACGACACGAAGGTCAGAGCTTTCCAGAG | 1.17
39 | ACTAGCAGGCCAAGGTTGGGTCACTCAAACAAAG | 0.203
40 | TTACCAAGGTGTAAGGTCGTTGATGCACGCCTTG | 0.478

The sequences below were run on LXRb homodimer (NR concentration 270 nM) in the same assay as above.
How it was run: as §1

Row | Sequence | PBM binding z-score
41 | TCTTGTAGATCACGCAGGTTAAGAAAGCCTGAGT | -0.17
42 | TCTAGCAGGCCAGAAGGTCACTCAAGAGGTACGG | -0.711
43 | TTACCAAGGTGAAATGTCGTTGATGCACGCCTTG | -0.436
44 | CCTTACGGGTCACTTCAGGTTATAGCATCGGAGT | 0.687
45 | CCTATCAGGCCAGGGTCACTCAAGCATTTCGCTT | -0.67
46 | AGAATGAGGTTAAGATCAGGTAAACAGAATACAT | -0.136
47 | AGAATGACGTTACCAAAGATCAGGGAAACGCTTG | -0.144
48 | ATCGAAAGGTCGAAGATGAGTATACCCACCCGAA | 0.732
49 | TCGAGTAGGTTAGGGGCATTAAGAATGGCGTCGA | -0.27
50 | TAGCCTAGGTCATTCAGGGGCCAGTATCGAAAGC | 1.1
51 | CCAGACAGGTGAGAAGGTAACGCAGCCTCGATTA | -0.496
52 | CCTCGGAGGACAGAAGGTCAGAGCTGTCCGCTTT | -0.587
53 | CGAACTAGGTCATTGATAGGACAGTGAATAGTAA | -0.194
54 | GATACAGTGTCAGCTAGAGGCCAGAGTATGGAAA | -0.98
55 | GATACACGGTCAGCTAGAGGCCAGAGTATGGAAA | -0.753
56 | GCAGACAGGTGAAACGCGGGTAACTCAGGGTGGC | -1.11
57 | GCTTGTTGATCAAGGTTAAGAAAGACTAAGCTAA | -0.437
58 | ATATGTAGGTTATCGGGTCCTTCAGTTTGCGCAT | 0.389
59 | CCTACTGGGCCATCATGTCATTGATATCAACGTT | -0.132
60 | ATCGGAAGGTCGTGAGGTGAGTATACAGAAAGGC | 0.0341

Row | Sequence | PBM binding z-score
61 | TTACCAAGGTGAGCTAAGGTCGTTGATCCAACTC | -1.12
62 | CCTGCTAGGCCAATGGTCAGCTAAAGCAGCTCGC | -0.839
63 | CGTTCAAGGTCAATGCTAGGTCAGTGAAAGCATT | 1.24
64 | ATCGAAAGGTCGAAGGTGGGTATACCCACCCGAA | 0.437
65 | CGTCCAAGGTCAAGGTTAGTGAAAGAGACTCGAA | 0.41
66 | TCATATTGGTAAAAGGTGAAAGTCGGTGTGGTAA | 0.291
67 | GATACAGGGTTAGCTAGAGGCCAGAGTATGGAAA | -0.961
68 | CGAACTAGCTCATCCAGGACAGTGAATACATTGA | -0.166
69 | CGTCCAAGGTCAAGGTCAGCGAAAGAGACTCGAA | 0.78
70 | CCTACTGGGCCAGGGTCATTGATCAGTCAAAGCA | -1.02
71 | AGAATGAGGTAATTAAGATCAGGGAATTGCGGTC | -0.24
72 | CGTCAAAGTGCAACTAAGGTAACGTAAAGCACGC | -0.623
73 | TAGCCTAGGTCATTGGGCCGGTATAGTACGCATC | 0.429
74 | TCATATAGGTAAAGGTTAAAGTCGAACGATATGA | 0.157
75 | TCTTGTAGATCAACAGGAGGTTAAGGAAGATCGA | -0.341
76 | AATTACGGGTCAACGAGGTTATAGCACGCGTATA | 1.02
77 | CTCGAAAGGTCGTGCACAGGTGAGTATACCAAAC | 0.385
78 | TCTCGGACGACACGAAGGTCAGAGCTTTCCAGAG | -0.374
79 | ACTAGCAGGCCAAGGTTGGGTCACTCAAACAAAG | -1.03
80 | TTACCAAGGTGTAAGGTCGTTGATGCACGCCTTG | -0.764
